From PubChem BioAssay
SKOV3 invasion: ovarian cancer metastasis inhibition, 3D TME model. hit rate 0.1% among 46,000. Potency, µM (doses to about 45.8 µM), actives largely listed as inhibitors. SKOV3ip1-GFP adhesion/invasion on 3D omental model, fluorescence; further: nearly all actives have a fitted effect of over 65% in size
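Primary human omental fibroblast/mesothelial 3D culture pre-formed 48 h. SKOV3ip1-GFP cells added with compounds (0.36-46 umol/L), incubated 2 h RT/16 h 37 C, fixed; GFP cells quantified at 488/509 nm.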
p53null 32C kill: kills p53 null cells at the permissive temperature; H1299-neo p53 null cells, ATP luminescence, 24 h, 32C; Potency, µM (top dose mostly 46.1 µM), most hits filed as cytotoxic; hit rate 0.62% among 55,000; AID 903; further: nearly all actives have a fitted effect of over 55% in size
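H1299-neo (p53 null) cells, 600/well, treated 24 h at 32C with compound up to 46 uM; ATPlite luminescence viability, normalized to DMSO and 100 uM tamoxifen; AC50 by Hill fit.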
PMP22 txn: PMP22 gene transcription modulation | S16 Pmp22-F2sN Schwann cells, FLuc/NLuc coincidence luminescence, 24 h | Potency, µM (highest dose often 57.5 µM), actives largely listed as inhibitors | hit rate 2% among 43,000; active means clear falling dose curves in both reporters; inconclusive means both reporters move, but less clearly or upward; inactive means either reporter flat; the % is the NLuc reporter signal
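S16(c9) Schwann cells with FLuc/NLuc coincidence reporter in the Pmp22 3' UTR; compounds pin-transferred, 24 h at 37C. Dual-luciferase read: FLuc first, then NLuc after Stop&Glo, each 10 min at room temperature.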
pS6 MEF inh: mTORC1 pathway inhibition measured by phospho-rpS6; Tsc2-/- p53-/- MEF, phospho-rpS6 immunofluorescence/PI, 24 h; Potency, µM (highest dose often 38.3 µM), hits mostly inhibitors; hit rate 0.78% among 44,000; AID 493208; further: nearly all actives have a fitted effect of over 50% in size
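Cell-based qHTS: Tsc2-/- p53-/- MEF, 24 h cpd, 37 °C; fix/perm, anti-phospho-S6 Alexa-488 + PI; Acumen 488 nm scan; pS6/PI ratio, % positive cells; rapamycin 7.5 nM = inhibition ref; PI count = viability.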
p53null 39C kill: kills p53 null cells at the nonpermissive temperature | Potency, µM (series often up to 46.1 µM), hits mostly cytotoxic | H1299 p53-null (neo) cells, 39C, ATPlite viability, 24 h | hit rate 0.97% among 55,000 | AID 904; further: nearly all actives have a fitted effect of over 50% in size
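Concentration-response (up to 46 uM) was run for 24 h at the nonpermissive 39C on H1299-p53A138V or H1299-neo cells. ATP content was measured with ATPlite luminescence. AC50 values were Hill-modeled after normalizing between DMSO and 100 uM tamoxifen killing.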
S16 viability: toxic to S16 Pmp22-F2sN Schwann cells. S16 Pmp22-F2sN Schwann cells viability, CellTiter-Glo, 24 h. Potency, µM (top dose mostly 57.5 µM), usual class: cytotoxic. hit rate 0.48% among 43,000; further: nearly all actives have a fitted effect of over 65% in size
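Viability was measured by CellTiter-Glo luminescence (15 min, room temperature). This followed 24 h at 37 °C of compound exposure (23 nL pin transfer) in S16 Pmp22-F2sN Schwann cells, 500-1,000 per well.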
A number is an active result; . = inactive; ? = inconclusive; / = no result shown; [ ] = dose if it differs, or a comment. The list is not random: actives were taken first. Their share in the collection is about 3%. Unless noted, the call rests on the fitted dose curve; in most records, active means well fitted curve in the direction sought with a large enough effect; inconclusive means small, poorly fitted or top-dose-only effect, or another doubt; inactive means no such curve, though single readings can be large; an effect the other way counts as inactive or inconclusive.

SMILES	SKOV3 invasion	p53null 32C kill	PMP22 txn	pS6 MEF inh	p53null 39C kill	S16 viability
O=C(Nc1cccc(Cl)c1)c1cnc[nH]1	.	.[9.22 µM]	.	.	.	.
CCc1c(C)sc2c1CCN(Cc1ccccc1F)C2c1ccccc1 (stereo unspecified)	.	.	3.4µM	.	.	8.9µM
CN(C)c1ccc(C2Nc3ccc4ccccc4c3C3=C2C(=O)CC(C)(C)C3)cc1Br (stereo unspecified)	.	/	/	/	/	/
O=S(=O)(Nc1cccc(Cl)c1)c1ccc2[nH]c3c(c2c1)CCCCCC3	.	10µM	?	.	?	?
COc1cc(-c2nc3ccc(Cl)cn3c2Nc2ccc3c(c2)OCO3)ccc1O	.	.	?	.	.	.
O=C(/C=C/Nc1ccccc1C(=O)O)c1cccs1	/	35µM	/	/	/	/
COC(=O)c1cc(C)nc2c1c(=O)nc(SCc1cc(C)ccc1C)n2C1CC1	.	.	?	.	.	.
Cc1cc(C)cc(NC(=O)CN(C)S(=O)(=O)c2ccc3[nH]c4c(c3c2)CCCC4)c1	.	.	?	.	.	.
COCCCNC(=O)c1ccc2c(c1)nc1n2CCCCC1	.	?	.	.	13µM	.
CCOC(=O)N1CCN([N+]([O-])=NOc2cc(ON=[N+]([O-])N3CCN(C(=O)OCC)CC3)c([N+](=O)[O-])cc2[N+](=O)[O-])CC1	.	/	/	/	/	/
CCCCS(=O)(=O)c1oc(-c2ccc(F)cc2)nc1S(=O)(=O)c1ccccc1	?	18µM	2.4µM	2.9µM	?	4.5µM
CCN(c1ccccc1)S(=O)(=O)c1ccc(NC(=O)c2nc(S(C)(=O)=O)ncc2Cl)cc1	?	?	1.7µM	3.3µM	?	4.5µM
CCOc1ccc(-c2cc(C(=O)N3CCN(c4ccc(C)cc4)C(C)C3)c3ccccc3n2)cc1 (stereo unspecified)	.	13µM	.	.	?	.
CCc1c(C)sc2c1CCN(Cc1cccc(OC)c1)C2c1ccccc1 (stereo unspecified)	.	.	9.5µM	.	?	?
Cc1ccc(CSc2nc3cccnc3n2Cc2ccc(C(=O)NCc3cccs3)cc2)cc1	.	?	.	.	16µM	.
Cc1c(Cl)cccc1Nc1nn2c(=O)c3ccc(C(=O)NCCC4=CCCCC4)cc3nc2s1	.	.	?	.	.	.
CC(C)c1nn(-c2c(Cl)cccc2Cl)c2nc(Cc3ccc(OCCO)cc3)[nH]c(=O)c12	.	/	/	/	/	/
Cc1c(CN2CCN(S(C)(=O)=O)CC2)sc2c(N3CCOCC3)nc(-c3cnc(N)nc3)nc12	.	/	/	/	/	/
O=C(O)c1cc(-c2ccc(C(F)(F)F)cc2)nc2n[nH]c(-c3ccccc3)c12	.	?	.	.	16µM	.
COc1cc(Cl)c(NS(=O)(=O)c2ccc(-c3cnc(C4CC4)o3)cc2)c(OC)c1	.	.	2.99µM	.	?	1.26µM
CC(=O)[C@]1(O)Cc2c(O)c3c(c(O)c2[C@@H](O[C@H]2C[C@H](N)[C@@H](O)[C@H](C)O2)C1)C(=O)c1ccccc1C3=O	.	/	/	/	/	/
CCCCN(CC)C(=O)CSc1nc2n[nH]c(C)c2c(=N)n1-c1cccc(Cl)c1	.	.	13.4µM	.	.	?
CCC(=C(c1ccc(O)cc1)c1ccc(OCCNC)cc1)c1ccccc1	.	/	/	/	/	/
OCCN1C[C@H](O)[C@@H](O)[C@H](O)[C@@H]1CO	.	/	/	/	/	/
CC1(C)CCC(CN2CCN(c3ccc(C(=O)NS(=O)(=O)c4ccc(NCC5CCOCC5)c([N+](=O)[O-])c4)c(Oc4cnc5[nH]ccc5c4)c3)CC2)=C(c2ccc(Cl)cc2)C1	.	/	/	/	/	/
SMILES	SKOV3 invasion	p53null 32C kill	PMP22 txn	pS6 MEF inh	p53null 39C kill	S16 viability
O=C(Nc1ccc(NC(=O)c2ccco2)nc1)c1cccnc1	/	12.6µM	/	/	?	/
CCOCCc1nn2c(=O)cc(COC(=O)c3ccccc3NC(=O)CC(C)C)nc2s1	.	.	?	.	.	.
Cc1ccc(Nc2c3c(nc4nncn24)CCC3)cc1	.	.	?	.	.	.
O=C(Nc1ccccn1)c1cc2ccccc2o1	/	3.98µM	/	/	5.01µM	/
CC(C)n1cnc2c(NCCCCCCNC(=O)OC(C)(C)C)nc(NCCO)nc21	.	/	/	/	/	/
O=C(NCC1CN(c2ccc(N3CCOCC3=O)cc2)C(=O)O1)c1ccc(Cl)s1 (stereo unspecified)	.	/	/	/	/	/
CCCN1C(=O)C(Cc2nc3ccccc3c(=O)n2CC)c2cc(Br)ccc21 (stereo unspecified)	.	.	?	15µM	?	?
